TbREL1 inh: TbREL1 RNA ligase inhibitors, primary screen, biochemical, FRET fluorescence; RNA-editing ligase 1, mitochondrial (Trypanosoma brucei brucei), P86926; TbREL1 RNA ligation; inhibition, % at 9.66 µM; actives 0.49% (n = 89,000);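 active means inhibition above the mean inhibition across all screened compounds plus 3 SD, cut at about 11% in these data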;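 further: 0% = plate median of test wells and 100% = NSC42067 control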
Target sequence (P86926 whole entry, looked up): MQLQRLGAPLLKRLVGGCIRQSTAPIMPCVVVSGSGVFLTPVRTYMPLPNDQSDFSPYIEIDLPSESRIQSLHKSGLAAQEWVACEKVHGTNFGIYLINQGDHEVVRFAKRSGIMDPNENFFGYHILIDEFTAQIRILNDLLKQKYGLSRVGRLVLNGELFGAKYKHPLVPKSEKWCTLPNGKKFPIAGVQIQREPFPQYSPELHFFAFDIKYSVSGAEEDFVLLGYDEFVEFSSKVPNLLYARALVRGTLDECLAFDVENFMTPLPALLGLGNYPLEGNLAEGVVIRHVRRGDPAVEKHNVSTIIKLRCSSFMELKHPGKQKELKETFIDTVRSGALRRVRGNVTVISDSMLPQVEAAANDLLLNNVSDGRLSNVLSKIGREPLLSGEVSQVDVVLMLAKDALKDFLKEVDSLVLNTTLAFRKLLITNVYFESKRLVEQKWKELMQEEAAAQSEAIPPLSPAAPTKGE
TbREL1 confirm: TbREL1 RNA ligase inhibitors, confirmation, biochemical, FRET fluorescence, triplicate | actives 37% (n = 390) | inhibition, % at 9.66 µM | TbREL1 RNA ligation | shares compounds with TbREL1 inh | AID 1117282, 2014;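 active means mean inhibition across replicates above a set limit taken from the earlier primary screen, cut at about 11% in these data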;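 further: 0% = REL1 with substrate and DMSO and 100% = REL1 plus control inhibitor NSC42067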
* marks the source's active call; other numbers are inactive results. This is one part of a sample in which hits are shown more often than they occur.

SMILES	TbREL1 inh	others
COc1cc(C(=O)/C=C/c2cccnc2)c([N+](=O)[O-])cc1OC	2
CCC(CC)NC(=O)O[C@H]1CC[C@@]23CCCN2C(=O)CCC[C@H]3C1	9
O=C(N/N=C/c1cccc(OC(=O)c2cccc(Br)c2)c1)c1cccnc1	1
CN(C)/C=C1/C(=O)N(c2ccc([N+](=O)[O-])cc2)N=C1c1ccccc1	-1
Cc1ccc(-n2c(SCc3cccc(F)c3)nnc2-c2cccc(C)c2)cc1	6
CC[C@@H](C)[C@@H]1CN([C@@H](C)CN2CCC[C@H]2CN2C(N)=NC[C@@H]2Cc2ccccc2)C(=N)N1CCCC1CCCC1	3
c1cnc(SCC2CCCCC2)c(-c2nc3ccccc3[nH]2)c1	1
O=C(Nc1cccc(Cl)c1)NC1CCCCC1	6
CN(C)CCCN(C(=O)c1ccc(S(=O)(=O)N2CCc3ccccc32)cc1)c1nc2ccc(Cl)cc2s1	6
COC(=O)C1=C(C)N(Cc2ccc(Cl)cc2)C(=S)NC1c1ccccc1 (configuration not stated)	1
CC(C)n1nnnc1C1(C)CCSCC(=O)N1Cc1cccc(C(F)(F)F)c1 (configuration not stated)	0
CN1CCC(N[C@@H](Cc2ccccc2)C(=O)NCC(c2ccccc2)c2ccccc2)(C(=O)NC2CCCCC2)CC1	13*	TbREL1 confirm=14*
CCCCNC(=O)O[C@H]1CC[C@@]23CCCN2C(=O)CCC[C@H]3C1	13*	TbREL1 confirm=-3
c1ccc(-c2ccccc2OCCOCCN2CCCCC2)cc1	3
C[C@@H](NCCCn1cnc2c(OCc3ccccc3)ncnc21)c1cccc2ccccc12	13*	TbREL1 confirm=13*
O=C(CN[C@@H](Cc1c[nH]c2ccccc12)C(=O)NCCc1c[nH]c2ccccc12)NC1CCCCC1	-5
CC(C)c1c(Cl)c(O)c(-c2ccccc2)c(=O)n1-c1ccc(F)cc1	17*	TbREL1 confirm=13*
O=S(=O)(Nc1cccc(-c2cn3c(n2)SCC3)c1)c1ccccc1F	-4
COc1ccc(-c2cnc(N)n2CC2CCCO2)cc1 (configuration not stated)	0
COc1ccc(-c2noc(C3CCCN(C(=O)Nc4ccc(C)c(F)c4)C3)n2)cc1 (configuration not stated)	2
COC(=O)C1=C(C)N(Cc2ccccc2)C(=NCCCCO)N[C@H]1c1cccc(C(F)(F)F)c1	7
CCOC(=O)C1CCN(C(=O)CN(c2cc(Cl)ccc2OC)S(=O)(=O)c2ccccc2)CC1	1
COC(=O)C[C@@H]1CC[C@H]2[C@@H](COc3ccc(NC(=O)Nc4ccc(C)cc4)cc3C(=O)N2C)O1	-1
N#CC1CCN(c2nc(-c3ccc(Br)cc3)cs2)CC1	5
COc1cccc(C(=O)Nc2ccccc2F)c1	3
SMILES	TbREL1 inh	others
COc1ccccc1C(C(=O)c1ccccc1)c1ccc2ccccc2c1 (configuration not stated)	3
O=C(CSc1nnc(-c2cccnc2)n1-c1ccc(Cl)cc1)c1ccc2ccccc2c1	-3
COC1=CC(=O)c2nc(Cl)ccc2C1=O	20*	TbREL1 confirm=30*
O=C(NCc1c(F)cccc1F)C1CCC(CNS(=O)(=O)c2cccc3cccnc23)CC1 (configuration not stated)	0
O=C(NCc1ccccc1)OCCN1CCN(Cc2ccccc2)CCC1=O	-3
CCOc1ccc(OCCSc2nc(C)cc(=O)[nH]2)cc1	11*	TbREL1 confirm=3
O=C(C1CC1)n1ccc2ccc(-c3ccc4ccn(Cc5ccccc5)c4c3)cc21	6
COc1ccc(C=O)cc1-c1cc(C(C)=O)c2n(c1=O)CCC2	1
COC(=O)C1=C(C)N(Cc2ccccc2C(F)(F)F)C(=NCc2ccc(OC)cc2)NC1c1cccc(F)c1 (configuration not stated)	14*	TbREL1 confirm=19*
COc1ccc(-c2noc(CN(C)Cc3ccccc3)n2)cc1	-2
Oc1ccc(-c2ccccc2F)c2cccnc12	-4
CN(C)CCCN(C(=O)c1ccc(S(=O)(=O)N(C)C2CCCCC2)cc1)c1nc2ccc(Br)cc2s1	16*	TbREL1 confirm=8
O=C(Cn1c(=O)oc2ccccc21)c1ccccc1	2
COC(=O)[C@]12C[C@H](CC(=O)N3CCN(C(=O)c4ccco4)CC3)C(=O)N(Cc3cccc4ccccc34)C1=C[C@H](C1CCCC1)O[C@@H]2C	-4
C=CCn1c(SCC(=O)Nc2ccccc2-c2ccccc2)nnc1-c1ccc(Cl)cc1	0
COC(=O)c1ccc(C=NNC(=O)c2cc(-c3ccc(C)c(C)c3)n[nH]2)cc1	2
COc1ccccc1CNC1CCC12CCC(c1ccccc1)CC2 (configuration not stated)	9
Cc1cc(C)nc(NC(=S)N2CCN(c3ncc(C(F)(F)F)cc3Cl)CC2)c1	-1
COc1ccc(S(=O)(=O)N2CCN(CC(O)CN3CCOCC3)CC2)cc1 (configuration not stated)	3
Nc1ccc2c(S(=O)(=O)O)cccc2c1S(=O)(=O)O	11
Cc1cc(NS(=O)(=O)c2ccc(NC(=O)CSc3nnc(-c4ccc(Cl)cc4)n3Cc3ccco3)cc2)nc(C)n1	-2

Source: PubChem (The Scripps Research Institute Molecular Screening Center)
